Bioassay records as filed in PubChem.
An excerpt weighted towards active compounds, which were near 5.1% of everything screened.
KDM4E inh – blocks human JMJD2E demethylase activity. B2RXH2. JMJD2E catalytic domain, FDH-coupled NADH fluorescence (FDH is formaldehyde dehydrogenase). Potency, µM (doses to about 57.1 µM), without a hit: top-dose activity change, negative = inhibition, most hits filed as inhibitors. 230,000 compounds, 1.6% hits. AID 2147; active = well fitted inhibition curve with a large enough effect, not every such curve was filed as active; inconclusive = small, poorly fitted or top-dose-only effect, or another doubt; inactive = no such curve, though single readings can be large or run the other way;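 note: potency is the fitted concentration of half-maximal effect; 0% = wells with enzyme and -100% = buffer wells without enzyme; nearly all actives have a fitted effect of over 50% in size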
Tau fluor counter – counter-screen for tau fibril formation inhibitors | tau K18 P301L Alexa594 fluorescence, heparin fibrillization | Potency, µM (top dose mostly 57.7 µM), for the others: at the top dose activity change, negative = decrease | 280,000 compounds, 0.93% hits; note: potency is the fitted concentration of half-maximal effect; nearly all actives have a fitted effect of over 55% in size
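Human tau K18 P301L (15 uM unlabeled, 0.24 uM Alexa 594-labeled) in 100 mM sodium acetate pH 7 with 20 uM heparin, 6 hr at 37 C. ThT 30 uM added, 1 hr ambient; Alexa 594 FP and total fluorescence read at 555/632 nm.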
Tau fibril FP – tau fibrillization inhibition (FP); P10636; K18 P301L tau heparin fibrillization, Alexa594 FP, 6 h; Potency, µM (top dose mostly 57.7 µM), without a hit: at the highest dose activity, negative = inhibition, hits mostly inhibitors; 280,000 compounds, 0.39% hits; note: potency is the fitted concentration of half-maximal effect; nearly all actives have a fitted effect of over 55% in size
Target sequence (P10636 561-689 P618L limits assumed): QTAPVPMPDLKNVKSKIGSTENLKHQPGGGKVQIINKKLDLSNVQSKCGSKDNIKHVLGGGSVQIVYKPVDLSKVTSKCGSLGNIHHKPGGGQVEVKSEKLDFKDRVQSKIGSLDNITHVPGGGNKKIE
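K18 P301L tau (15 uM unlabeled/0.24 uM Alexa 594-labeled, final) + compound + heparin 20 uM final; 100 mM NaOAc pH 7; 6 hr 37 C; ThT 30 uM final added, 1 hr RT; FP ex 555/em 632 nm.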
Tau ThT inhib – inhibitors of human tau fibril formation, thioflavin T binding | P10636 | recombinant tau K18 P301L (four-repeat tau fragment), heparin-induced fibrillization, ThT fluorescence | Potency, µM (titrated, usually from 57.4 µM), without a hit: at the top dose activity, negative = inhibition, hits mostly inhibitors | 270,000 compounds, 2.1% hits | AID 1460; note: potency is the fitted concentration of half-maximal effect; nearly all actives have a fitted effect of over 55% in size
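Heparin-induced (20 uM) aggregation of recombinant human K18 P301L tau, 15 uM unlabeled with 0.24 uM labeled, pH 7 acetate buffer, 6 hr at 37 C with compound. Fibrils quantified by 30 uM ThT fluorescence after 1 hr ambient incubation.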
NPSR antag – blocks cAMP signaling of the human neuropeptide S receptor; Potency, µM (titrated, usually from 38.3 µM), for the others: top-dose activity change, negative = inhibition, actives largely listed as inhibitors; CHO-NPSR cells, cAMP TR-FRET, antagonist mode; Q6W5P4; AID 1461; 220,000 compounds, 1% hits; note: potency is the fitted concentration of half-maximal effect; nearly all actives have a fitted effect of over 50% in size
Target sequence (Q6W5P4 whole entry, looked up): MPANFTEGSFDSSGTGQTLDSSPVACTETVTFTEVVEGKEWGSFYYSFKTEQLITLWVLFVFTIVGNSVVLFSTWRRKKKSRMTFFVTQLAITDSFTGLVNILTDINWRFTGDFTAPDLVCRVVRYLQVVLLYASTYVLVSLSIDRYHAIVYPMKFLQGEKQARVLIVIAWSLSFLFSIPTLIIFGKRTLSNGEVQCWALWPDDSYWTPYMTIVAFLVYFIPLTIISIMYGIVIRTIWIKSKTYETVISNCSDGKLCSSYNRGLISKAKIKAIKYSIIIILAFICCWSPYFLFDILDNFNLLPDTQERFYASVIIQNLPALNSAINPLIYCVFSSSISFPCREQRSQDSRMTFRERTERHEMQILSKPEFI
PNC assembly inh – blocks assembly of the perinucleolar compartment; activity change (PNC), negative = inhibition, % at 10 µM; 140,000 compounds, 3.1% hits; PC3M PTB-GFP, PNC prevalence imaging, 16 h; hits give low values;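 active = readout at or below -70, meaning at least 70% loss of cells showing the perinucleolar compartment, a nuclear body marking cancer cells; inconclusive = readout between -30 and a set limit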;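 note: plate controls were DMSO wells for no effect and camptothecin positive control wells for full effect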
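Compounds are pinned in duplicate onto adhered PC3M cells stably expressing GFP-tagged PTB and incubated 16 h at 37 C. Cells are then fixed, nuclei stained with Hoechst, and PNC-positive cells counted.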
Starred values were filed as active, the others as inactive; u = inconclusive; x = no result shown; [ ] = remark or other dose. Unless noted, calls come from the whole dose curve; as a rule, active = well fitted curve in the direction sought with a large enough effect; inconclusive = small, poorly fitted or top-dose-only effect, or another doubt; inactive = no such curve, though single readings can be large; an effect the other way counts as inactive or inconclusive. Unless noted, % is set by controls: 0 for no effect and ±100 for the full control effect.

SMILES | KDM4E inh | Tau fluor counter | Tau fibril FP | Tau ThT inhib | NPSR antag | PNC assembly inh
Cc1c(Cl)cccc1NC(=S)N=Nc1c(O)n(CN2CCOCC2)c2ccccc12 | 3.2% | 17.8µM*[quencher] | -14.3% | u | -48.1% | u
Cc1cc(/C=C2/NC(=O)N(Cc3ccccc3F)C2=O)c(C)n1C(C)C | 17.8µM* | -25.5% | 11.7% | u | -22.3% | u
O=C(CCC(NC(=O)OCc1ccccc1)C(=O)OCc1ccccc1)NCC(=O)OCc1ccccc1 (stereo unspecified) | -3.0% | -12.3% | -3.2% | -8.6% | 10.1% | -2.8
N#CSCC(=O)c1cccc2ccccc12 | 1.6% | -12.1% | u | 25.1µM* | -17.6% | 92.7
Cc1ccc(-c2nn(C)c(=O)c3ccccc23)cc1CO | -2.2% | -3.9% | -1.8% | -9.5% | -5.5%[46.1 µM] | 1.8
Cc1cccc(N2CCN(C(=O)c3cc4ccc5cccnc5c4[nH]3)CC2C)c1 (stereo unspecified) | x | u | 4.2% | u | x | x
Cc1cc(C)n(-c2nc3cc(Cl)ccc3nc2N2CCN(c3cccc(C)c3C)CC2)n1 | x | -10.2% | -11.7% | -12.0% | x | x
CCCCN(C)CC(O)Cn1cc(/C=C/C(=O)c2cccs2)c2ccccc21 (stereo unspecified) | 4.8% | 6.8% | -2.4% | 5.1% | -8.1%[46.1 µM] | -100.0*
COc1ccc2nc(N3C(=O)CC(C(C)c4ccccc4)C3=O)sc2c1 (stereo unspecified) | -3.9% | -6.4% | -1.7% | -15.3% | -6.6%[46.1 µM] | 10.2
CCc1nnc(NC(=O)CSc2nnc(-c3ccoc3C)n2-c2cccc(C)c2)s1 | 3.1% | -2.3% | -4.1% | -10.0% | -4.4%[46.1 µM] | -95.8*
Cc1ccc2cccc(NC(=O)c3ccc(-c4ccc(Br)cc4)o3)c2n1 | x | -12.2% | -1.9% | -10.5% | x | x
Cc1ccc2cc(/C=N/Nc3nc4ccccc4[nH]3)c(Cl)nc2c1 | 3.1% | u | 10.0% | u | 20.7% | -87.9*
Cc1cc(C)nc(/N=c2/ssnc2Cl)c1 | -0.3% | -21.1% | 8.91µM* | 3.98µM* | -29.2%[46.1 µM] | -26.9
O=C(N/N=C/c1cccc(C(F)(F)F)c1)c1ccccc1O | 10.7% | -23.6% | -3.9% | u | -24.3% | x
Cc1ccc(-c2nc3sc(CCNC(=O)c4ccc(Br)o4)c(C)n3n2)cc1 | x | -17.3% | -5.6% | u | x | x
Cc1sc(NC(=O)CCl)c(C(=O)c2ccccc2)c1C | -1.5% | -24.5% | -13.5% | u | 7.94µM* | -6.7
CN1c2ccccc2C(C)(C)C12CC(CCl)=NO2 (stereo unspecified) | -0.1% | -15.6% | -1.9% | u | -14.2%[46.1 µM] | 26.9
COc1ccc(CCNCc2c(C(=O)O)c(C)n(Cc3cccc(Cl)c3)c2C)c(OC)c1OC | x | -5.0% | -8.4% | -5.5% | x | x
O=c1cc(-c2cccc(F)c2)[nH]c2ccc(Cl)cc12 | x | -9.9%[81.3 µM] | -12.5%[81.3 µM] | -2.9%[81.4 µM] | x | x
COc1ccc2cc(CN(CC3CCCO3)S(=O)(=O)c3ccc(C(C)=O)cc3)c(=O)[nH]c2c1 (stereo unspecified) | -5.2% | -6.9% | -4.6% | -3.8% | -3.3%[46.1 µM] | 29.5
Cc1ccc(Cn2c(SCCN3CCOCC3)nc3c2c(=O)n(C)c(=O)n3C)cc1 | -2.2% | -6.1% | 4.7% | -8.4% | -2.8%[46.1 µM] | -80.6*
Nc1nonc1-c1noc(-c2ccccc2)n1 | 9.8% | 4.4% | 9.6% | 1.9% | -3.2%[46.1 µM] | -100.0*
CC(=O)c1cccc(NC(=O)c2nc(-c3ccccc3)n(-c3cccc(Cl)c3)n2)c1 | x | -17.9% | -3.1% | -6.0% | x | x
COc1ccccc1COCC(O)CN(Cc1ccco1)Cc1ccccc1O (stereo unspecified) | -0.4% | -22.4% | -4.1% | u | -30.3% | -116.4*
COc1cccc(Nc2ccccc2C(=O)O)c1 | 5.8% | -3.2% | -4.8% | -7.8% | -20.6% | x
Cc1ccc2oc(=O)c3cnn(CC(=O)N4CCN(c5ccccc5F)CC4)c3c2c1 | x | -13.4% | -2.3% | u | x | x
O=C(CSc1ncn[nH]1)CSc1ncn[nH]1 | 3.55µM* | -10.5% | -5.3% | -13.1% | 15.7% | x
Cc1ccc(CCNC(=O)c2c[nH]c3ccc(S(=O)(=O)Nc4ccc(C)cc4C)cc3c2=O)cc1 | x | u | 4.47µM* | 5.8% | x | x
CCOc1cc(C2Nc3cccc4cccc(c34)N2)ccc1O | 3.2% | 5.01µM*[quencher] | u | 6.31µM* | -7.2%[46.1 µM] | 16.5
COc1cc(C(C[N+](=O)[O-])c2c(N)n(C)c(=O)n(C)c2=O)ccc1O (stereo unspecified) | -1.1% | -1.9% | -3.0% | u | 8.1% | x
